Laboratory results from PMC4336329 (PLoS ONE, 2015).
Among all 310,000 compounds or so, about 14,000 (4.5%) showed an effect of 50% or more. The effect is printed as a negative number. This is one part of a sample in which strong results are shown more often than they occur.

biological target: human ether-à-go-go-related gene (hERG) potassium channel (human, UniProt Q12809); test: primary screen, population patch clamp on CHO cells stably expressing hERG; higher = less effect of the substance
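Note: peak tail current of the secondary pulse compared with the same well before compound.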

Sequence of human ether-à-go-go-related gene (hERG) potassium channel (Q12809 whole entry, looked up): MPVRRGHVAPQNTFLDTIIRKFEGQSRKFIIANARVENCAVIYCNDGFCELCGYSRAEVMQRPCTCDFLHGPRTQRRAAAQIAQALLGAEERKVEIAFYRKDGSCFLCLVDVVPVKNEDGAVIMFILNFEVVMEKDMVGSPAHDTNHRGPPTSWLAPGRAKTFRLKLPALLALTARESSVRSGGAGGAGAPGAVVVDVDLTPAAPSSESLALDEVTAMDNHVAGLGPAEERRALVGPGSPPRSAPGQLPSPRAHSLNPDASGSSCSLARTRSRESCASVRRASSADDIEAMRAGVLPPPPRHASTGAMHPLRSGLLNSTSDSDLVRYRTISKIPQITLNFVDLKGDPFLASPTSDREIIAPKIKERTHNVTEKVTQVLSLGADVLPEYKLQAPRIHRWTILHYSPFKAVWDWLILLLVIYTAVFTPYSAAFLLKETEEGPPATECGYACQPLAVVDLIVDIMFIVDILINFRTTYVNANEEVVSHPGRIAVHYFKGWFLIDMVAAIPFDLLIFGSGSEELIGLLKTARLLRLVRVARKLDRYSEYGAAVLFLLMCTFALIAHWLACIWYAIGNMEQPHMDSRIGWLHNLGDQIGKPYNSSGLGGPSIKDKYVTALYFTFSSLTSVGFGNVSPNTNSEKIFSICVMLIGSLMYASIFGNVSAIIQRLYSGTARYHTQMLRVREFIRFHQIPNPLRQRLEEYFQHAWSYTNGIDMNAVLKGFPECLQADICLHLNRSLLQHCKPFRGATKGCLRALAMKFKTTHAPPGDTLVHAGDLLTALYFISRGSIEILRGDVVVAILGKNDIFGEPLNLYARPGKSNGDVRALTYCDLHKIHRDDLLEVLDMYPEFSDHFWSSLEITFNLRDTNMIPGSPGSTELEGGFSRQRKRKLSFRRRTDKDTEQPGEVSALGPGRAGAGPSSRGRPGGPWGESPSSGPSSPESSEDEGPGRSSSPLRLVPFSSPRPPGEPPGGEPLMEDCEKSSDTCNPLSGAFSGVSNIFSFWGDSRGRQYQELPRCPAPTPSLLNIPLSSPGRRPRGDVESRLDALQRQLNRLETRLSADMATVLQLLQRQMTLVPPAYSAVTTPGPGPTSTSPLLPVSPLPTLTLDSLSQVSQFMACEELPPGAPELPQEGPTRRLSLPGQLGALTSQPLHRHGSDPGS

Row | SMILES | hERG current change (%, negative = inhibition) at 10uM
1 | CCOC(=O)c1ccccc1NC(=O)COC(=O)c1ccccc1C(=O)N(C)c1ccccc1 | -23.5%
2 | CC1(C)CC(=O)c2cc(OCC(=O)NCCN3CCCc4ccccc43)ccc2O1 | -47.5%
3 | C=CCn1c(CCNC(=O)c2cccs2)nnc1SCC(=O)Nc1cccc(C(C)=O)c1 | 7.23%
4 | COc1cc(C(C)=O)ccc1OCC(O)CN1CCN(S(=O)(=O)c2ccccc2)CC1 (stereo not shown) | -11.5%
5 | O=C(Nc1nnc(-c2ccc3c(c2)CCCC3)o1)C1CCCCC1 | 4.3%
6 | CN(C)CCn1c(=O)n(Cc2ccccc2)c(=O)c2c3c(sc21)CCCCC3 | -3.31%
7 | CCN(c1ccccc1)S(=O)(=O)c1ccc(Oc2ccc([N+](=O)[O-])cc2)nc1 | -21%
8 | Cc1ccc(N(CC(=O)NCc2ccc(F)cc2)C(=O)c2ccco2)cc1C | -10.8%
9 | O=C(NCCC1=CCCCC1)Nc1ccc2nsnc2c1 | 8.84%
10 | CCN(CC)CC#CCC(OC)(c1ccccc1)c1ccccc1.Cl | -32.5%
11 | Cc1ccc2cccc(Oc3ncnc4sc(C)c(C)c34)c2n1 | 15.3%
12 | Cc1ccc(C(=O)NCCN2C3=NC[C@H](Cc4ccc(O)cc4)N3C[C@H]2Cc2ccc(O)cc2)cc1Br | -51.7%
13 | CC1(C)NC(=O)N(CC(O)CN(c2ccccc2)S(=O)(=O)c2ccccc2[N+](=O)[O-])C1=O (stereo not shown) | 13.7%
14 | CC(=O)c1cccc(NC(=O)CSc2ccc(-c3ccco3)nn2)c1 | 1.79%
15 | Cc1ccccc1N1CC(O)(c2cccs2)[N+]2=C1CCCC2.[Br-] (stereo not shown) | -25.9%
16 | Cc1ccc(S(=O)(=O)N(CC(=O)NCc2cccnc2)C2CCCCC2)cc1 | -63.3%
17 | Cc1ccc(N(C)S(=O)(=O)c2csc(C(N)=O)c2)cc1C | -14.8%
18 | CNCc1ccccc1Sc1cccc2ccccc12.O=C(O)/C=C\C(=O)O | -45.4%
19 | Cc1ccc(NC(=O)C2CSC3(C)CCC(=O)N23)cc1S(=O)(=O)N1CCOCC1 (stereo not shown) | 2.81%
20 | O=C(Nc1cccc(S(=O)(=O)N2CCOCC2)c1)c1cc([N+](=O)[O-])ccc1N1CCOCC1 | -15.2%
21 | Cc1ccc2nc(N3CCN(C)CC3)c(C#N)cc2c1 | -42.3%
22 | Cc1ccc(S(=O)(=O)NCCNC(=O)c2ccc(C)nc2)cc1 | -72%

Row | SMILES | hERG current change (%, negative = inhibition) at 10uM
23 | COC(=O)c1ccc(C)c(NC(=O)CCc2ccc(OC)c(OC)c2)c1 | 6.37%
24 | CCCCn1c(-c2ccco2)n[nH]c1=S | 16.9%
25 | COc1ccc2nc(C)cc(Nc3ccc(C(=O)O)cc3)c2c1 | 39.5%
26 | CCN(CC)CC(=O)c1c(N)n(Cc2ccccc2)c(=O)n(C)c1=O | -2.27%
27 | C=CCN(c1ccccc1)S(=O)(=O)c1cccc(C(=O)NCC(c2ccc(F)cc2)N2CCOCC2)c1 (stereo not shown) | -29.6%
28 | COc1cccc(Oc2coc3cc(OC(=O)N4CCOCC4)ccc3c2=O)c1 | -4.27%
29 | O=C1N(c2ccccc2)C[C@@H]2C[C@@H](c3cccs3)N3CCC[C@@]123 | -11.5%
30 | COc1ccccc1-c1nn(-c2ccccc2)cc1C(=O)NCC(c1ccco1)N1CCCC1 (stereo not shown) | -53%
31 | COc1ccccc1C(=O)NNC1=NS(=O)(=O)c2ccccc21 | 20.3%
32 | COc1cccc(CN2CCN(Cc3ccc(OC)c(OC)c3)CC2CCO)c1 (stereo not shown) | -27.2%
33 | Br.C=CCn1c(C)csc1=Nc1ccccc1C | 4.02%
34 | Clc1ccc(OCCCCCN2CCOCC2)cc1 | -37.6%
35 | O=C(NCCCn1ccnc1)/C(=C/c1ccco1)NC(=O)c1ccco1 | -45.6%
36 | Cc1cccc(OCC(=O)N2CCC3(CC2)CC(=O)c2ccccc2O3)c1 | -54.7%
37 | CC1(C)CC(=O)c2cc(C(=O)NCc3ccco3)c(=O)n(-c3ccc(Cl)cc3)c2C1 | -22.2%
38 | C/C(=N\O)C(C)(C)Nc1ccccc1F | 4.26%
39 | CCN1CCN(C(CNS(=O)(=O)c2ccc(OC)cc2)c2cccnc2)CC1 (stereo not shown) | -45.4%
40 | Cc1nc(NCc2cccnc2)c2c3c(sc2n1)CC(C)CC3 (stereo not shown) | -25.1%
41 | O=C(N/C(=C/c1ccccc1F)C(=O)N1CCCCC1)c1ccccc1 | 10.1%
42 | Cc1ccc(NC(=O)CSc2nnc(Cc3ccccc3)c(=O)[nH]2)c(C)c1 | -51.4%
43 | Cc1ccc(Nc2nc(N)nc(CCl)n2)cc1 | 1.76%
